Columns and labels:
Assay in all cases: DAPPL (digital affinity profiling via proximity ligation, sequencing); 10 mM Tris-HCl pH 7.5, 50 mM NaCl, 1 mM DTT, 4% glycerol, room temperature, 30 min; GST-TFs on glutathione beads, 16-mer random dsDNA library, 0.1% formaldehyde crosslink after washing; high values mean tight binding
Conditions in all cases: protein: recombinant; tags: N-terminal GST; dsDNA, one strand shown
FLI1 = molecular target: T1, FLI1 (Homo sapiens, UniProt Q01543 1-452)
T1 sequence: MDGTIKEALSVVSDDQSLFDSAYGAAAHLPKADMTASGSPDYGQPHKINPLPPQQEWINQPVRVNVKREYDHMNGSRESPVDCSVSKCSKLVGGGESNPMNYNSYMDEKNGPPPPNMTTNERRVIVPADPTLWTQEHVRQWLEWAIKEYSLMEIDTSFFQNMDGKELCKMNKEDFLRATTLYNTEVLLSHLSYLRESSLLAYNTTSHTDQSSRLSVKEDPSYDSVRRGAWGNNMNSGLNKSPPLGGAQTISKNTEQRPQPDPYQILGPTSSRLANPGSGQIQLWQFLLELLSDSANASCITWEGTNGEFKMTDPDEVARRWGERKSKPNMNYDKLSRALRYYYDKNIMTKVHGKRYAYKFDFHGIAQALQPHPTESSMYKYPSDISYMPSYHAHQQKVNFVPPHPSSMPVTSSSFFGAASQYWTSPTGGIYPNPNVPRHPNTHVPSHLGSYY
Procedure, shortened: (§1)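 Each value of binding signal is a hexamer's read frequency for a factor divided by the same hexamer's frequency in the tag-only sample. Barcoded, bead-captured GST fusions of human transcription factors made in yeast were pooled with that sample and incubated with 200 nmole of a random double-stranded 16-mer DNA library in Tris/NaCl/DTT/glycerol buffer at room temperature for 30 min. Washing, 0.1% formaldehyde crosslinking, proximity ligation, PCR and Illumina NextSeq500 sequencing followed.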

ELK1 = molecular target: T2, ELK1 (Homo sapiens, UniProt P19419 1-428)
T2 sequence: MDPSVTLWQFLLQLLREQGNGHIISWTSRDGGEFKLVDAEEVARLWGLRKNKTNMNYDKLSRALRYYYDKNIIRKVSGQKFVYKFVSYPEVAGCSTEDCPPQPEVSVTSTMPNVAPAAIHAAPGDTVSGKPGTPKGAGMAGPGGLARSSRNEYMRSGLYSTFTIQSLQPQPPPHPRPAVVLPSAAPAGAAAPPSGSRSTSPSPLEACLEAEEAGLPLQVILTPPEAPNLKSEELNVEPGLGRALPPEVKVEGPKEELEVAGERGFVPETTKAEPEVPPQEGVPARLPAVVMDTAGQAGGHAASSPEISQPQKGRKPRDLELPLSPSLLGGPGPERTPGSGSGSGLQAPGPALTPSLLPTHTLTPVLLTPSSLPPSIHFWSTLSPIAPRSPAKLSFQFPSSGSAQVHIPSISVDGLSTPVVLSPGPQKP
Procedure, shortened: as §1

GABPA = molecular target: T3, GABPA (Homo sapiens, UniProt Q06546 1-454)
T3 sequence: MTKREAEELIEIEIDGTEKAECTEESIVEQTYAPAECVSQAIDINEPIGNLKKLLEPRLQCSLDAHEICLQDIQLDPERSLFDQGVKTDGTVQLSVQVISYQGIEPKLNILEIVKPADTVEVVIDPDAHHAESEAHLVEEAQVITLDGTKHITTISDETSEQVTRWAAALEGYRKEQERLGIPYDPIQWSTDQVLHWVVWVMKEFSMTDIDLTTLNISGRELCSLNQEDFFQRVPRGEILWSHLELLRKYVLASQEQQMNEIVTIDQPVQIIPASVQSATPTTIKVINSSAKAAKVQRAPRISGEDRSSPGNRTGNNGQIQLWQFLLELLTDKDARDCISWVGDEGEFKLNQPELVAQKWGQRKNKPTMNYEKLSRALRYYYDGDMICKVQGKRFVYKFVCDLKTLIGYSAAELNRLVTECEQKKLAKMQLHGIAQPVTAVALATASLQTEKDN
Procedure, shortened: as §1

ERG = molecular target: T4, ERG (Homo sapiens, UniProt P11308 1-479)
T4 sequence: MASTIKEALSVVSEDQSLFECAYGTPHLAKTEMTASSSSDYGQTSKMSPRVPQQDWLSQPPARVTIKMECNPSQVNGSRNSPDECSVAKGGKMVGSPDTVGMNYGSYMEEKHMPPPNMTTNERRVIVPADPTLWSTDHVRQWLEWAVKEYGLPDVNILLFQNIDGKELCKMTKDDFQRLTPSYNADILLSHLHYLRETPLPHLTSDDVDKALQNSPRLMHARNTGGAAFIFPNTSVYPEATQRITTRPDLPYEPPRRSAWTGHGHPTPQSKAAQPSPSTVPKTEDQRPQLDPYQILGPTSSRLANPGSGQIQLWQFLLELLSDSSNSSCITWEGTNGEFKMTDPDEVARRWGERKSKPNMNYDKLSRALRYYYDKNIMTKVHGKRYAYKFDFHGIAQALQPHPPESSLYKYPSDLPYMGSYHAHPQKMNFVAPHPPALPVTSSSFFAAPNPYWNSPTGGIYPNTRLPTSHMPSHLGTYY
Procedure, shortened: as §1

ELF1 = ELF1 (Homo sapiens, UniProt P32519 1-619)
Procedure, shortened: as §1

EHF = molecular target: T5, EHF (Homo sapiens, UniProt Q9NZC4 1-300)
T5 sequence: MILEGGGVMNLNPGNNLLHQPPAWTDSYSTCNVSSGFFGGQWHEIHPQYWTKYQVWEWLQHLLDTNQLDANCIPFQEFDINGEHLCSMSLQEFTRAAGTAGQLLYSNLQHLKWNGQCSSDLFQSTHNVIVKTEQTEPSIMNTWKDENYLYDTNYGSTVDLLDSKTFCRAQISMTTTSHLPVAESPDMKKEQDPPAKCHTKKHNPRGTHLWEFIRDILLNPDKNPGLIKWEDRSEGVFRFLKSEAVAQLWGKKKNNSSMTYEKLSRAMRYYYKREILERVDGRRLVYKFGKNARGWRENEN
Procedure, shortened: as §1

SPI1 = SPI1 (Homo sapiens, UniProt P17947 1-270)
Procedure, shortened: as §1

SPIB = SPIB (Homo sapiens, UniProt Q01892 1-262)
Procedure, shortened: as §1

ELK3 = molecular target: T6, ELK3 (Homo sapiens, UniProt P41970 1-407)
T6 sequence: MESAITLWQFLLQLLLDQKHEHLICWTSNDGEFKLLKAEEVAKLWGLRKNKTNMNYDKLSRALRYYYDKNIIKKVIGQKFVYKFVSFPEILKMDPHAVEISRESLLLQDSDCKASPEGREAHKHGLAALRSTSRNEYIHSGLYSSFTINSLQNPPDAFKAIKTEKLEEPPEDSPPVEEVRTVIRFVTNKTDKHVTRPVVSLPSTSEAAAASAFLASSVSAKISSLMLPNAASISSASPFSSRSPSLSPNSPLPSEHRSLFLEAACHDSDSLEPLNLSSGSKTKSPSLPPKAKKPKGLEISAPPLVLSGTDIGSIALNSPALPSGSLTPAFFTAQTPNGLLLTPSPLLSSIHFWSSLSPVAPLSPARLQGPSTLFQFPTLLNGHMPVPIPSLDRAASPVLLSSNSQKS
Procedure, shortened: as §1

Sequence of SPIB (Q01892 whole entry): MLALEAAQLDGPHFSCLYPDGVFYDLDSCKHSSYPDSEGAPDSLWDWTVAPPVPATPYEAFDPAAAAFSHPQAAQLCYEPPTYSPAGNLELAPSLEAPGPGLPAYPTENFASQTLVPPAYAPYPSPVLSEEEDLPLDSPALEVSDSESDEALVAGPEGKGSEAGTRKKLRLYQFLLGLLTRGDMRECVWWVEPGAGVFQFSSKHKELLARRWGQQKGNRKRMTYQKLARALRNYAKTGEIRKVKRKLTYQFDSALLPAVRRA
Sequence of ELF1 (P32519 whole entry): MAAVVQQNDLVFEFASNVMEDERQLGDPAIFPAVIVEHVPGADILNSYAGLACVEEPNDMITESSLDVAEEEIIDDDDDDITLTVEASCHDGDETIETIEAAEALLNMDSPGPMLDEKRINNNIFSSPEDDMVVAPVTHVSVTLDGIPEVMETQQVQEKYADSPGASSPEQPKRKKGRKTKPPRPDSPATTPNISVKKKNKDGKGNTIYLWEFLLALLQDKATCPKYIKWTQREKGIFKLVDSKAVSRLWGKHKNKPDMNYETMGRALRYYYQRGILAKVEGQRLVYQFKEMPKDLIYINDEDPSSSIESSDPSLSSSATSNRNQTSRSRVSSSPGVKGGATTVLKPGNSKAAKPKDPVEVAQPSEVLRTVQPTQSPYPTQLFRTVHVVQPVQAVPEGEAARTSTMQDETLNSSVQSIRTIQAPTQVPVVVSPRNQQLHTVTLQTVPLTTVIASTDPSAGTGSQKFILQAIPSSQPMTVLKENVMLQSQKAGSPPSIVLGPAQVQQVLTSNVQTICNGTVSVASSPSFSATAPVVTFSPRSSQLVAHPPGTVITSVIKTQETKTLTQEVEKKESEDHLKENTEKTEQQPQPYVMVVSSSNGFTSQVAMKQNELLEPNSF

Row | Sequence | binding signal (FLI1) | binding signal (ELK1) | binding signal (GABPA) | binding signal (ERG) | binding signal (ELF1) | binding signal (EHF) | binding signal (SPI1) | binding signal (SPIB) | binding signal (ELK3)
1 | ATACAA | 1.19 fold enrichment (6-mer frequency, TF over GST control) | 1.15 fold enrichment (6-mer frequency, TF over GST control) | 1.14 fold enrichment (6-mer frequency, TF over GST control) | 1.1 fold enrichment (6-mer frequency, TF over GST control) | 1.21 fold enrichment (6-mer frequency, TF over GST control) | 1.15 fold enrichment (6-mer frequency, TF over GST control) | 1.07 fold enrichment (6-mer frequency, TF over GST control) | 1.09 fold enrichment (6-mer frequency, TF over GST control) | 1.31 fold enrichment (6-mer frequency, TF over GST control)
2 | TCGACA | 1.38 fold enrichment (6-mer frequency, TF over GST control) | 1.27 fold enrichment (6-mer frequency, TF over GST control) | 1.43 fold enrichment (6-mer frequency, TF over GST control) | 1.35 fold enrichment (6-mer frequency, TF over GST control) | 1.38 fold enrichment (6-mer frequency, TF over GST control) | 1.21 fold enrichment (6-mer frequency, TF over GST control) | 1.28 fold enrichment (6-mer frequency, TF over GST control) | 1.25 fold enrichment (6-mer frequency, TF over GST control) | 1.35 fold enrichment (6-mer frequency, TF over GST control)
3 | TCTCGA | 1.35 fold enrichment (6-mer frequency, TF over GST control) | 1.34 fold enrichment (6-mer frequency, TF over GST control) | 1.42 fold enrichment (6-mer frequency, TF over GST control) | 1.38 fold enrichment (6-mer frequency, TF over GST control) | 1.41 fold enrichment (6-mer frequency, TF over GST control) | 1.37 fold enrichment (6-mer frequency, TF over GST control) | 1.36 fold enrichment (6-mer frequency, TF over GST control) | 1.43 fold enrichment (6-mer frequency, TF over GST control) | 1.31 fold enrichment (6-mer frequency, TF over GST control)
4 | TCTGAT | 1.15 fold enrichment (6-mer frequency, TF over GST control) | 1.21 fold enrichment (6-mer frequency, TF over GST control) | 1.29 fold enrichment (6-mer frequency, TF over GST control) | 1.1 fold enrichment (6-mer frequency, TF over GST control) | 1.27 fold enrichment (6-mer frequency, TF over GST control) | 1.25 fold enrichment (6-mer frequency, TF over GST control) | 1.11 fold enrichment (6-mer frequency, TF over GST control) | 1.31 fold enrichment (6-mer frequency, TF over GST control) | 1.14 fold enrichment (6-mer frequency, TF over GST control)

Source: publication PMC7862700, “An all-to-all approach to the identification of sequence-specific readers for epigenetic DNA modifications on cytosine”
